High-throughput results from PubChem.
The list is not random: actives were taken first. Their share in the collection is about 2.7%.
HSP90 refold inh: HSP90 refolding inhibition in rabbit reticulocyte lysate; hit rate 0.91% among 290,000; luciferase refolding luminescence, 3 h; inhibition, % at 5.6 µM;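 active = inhibition above the screen-wide mean plus 3 SD, computed separately per campaign, cut at about 16% in these data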;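 note: 0% = DMSO wells and 100% = 60 µM geldanamycin wells; inhibitors lower the luminescence because luciferase stays unfolded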
SENP7 inh: inhibitors of human SENP7 protease. Q9BQF6. recombinant SENP7, Z-RLRGG-aminoluciferin luminescence, 40 min. inhibition, % at 5 µM. hit rate 1.5% among 330,000;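 active = inhibition above about 50% at the single test dose, limit read from the data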;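 note: plate controls were DMSO with enzyme for no effect and no enzyme buffer wells for full effect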
SENP8 block-1: inhibitors of human SENP8 protease; Q96LD8; recombinant SENP8, Nedd8 substrate fluorescence; inhibition, % at 20 µM; hit rate 0.64% among 360,000; in the data active = inhibition mostly above about 40%, no sharp cut-off; inactive = mostly below about 27%
Target sequence (Q96LD8 whole entry, looked up): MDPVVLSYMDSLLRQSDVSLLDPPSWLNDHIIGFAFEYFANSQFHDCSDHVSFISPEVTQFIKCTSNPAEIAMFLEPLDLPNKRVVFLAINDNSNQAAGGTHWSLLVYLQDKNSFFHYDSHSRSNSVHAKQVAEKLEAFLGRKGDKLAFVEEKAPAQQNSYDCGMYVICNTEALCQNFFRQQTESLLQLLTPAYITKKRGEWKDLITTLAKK
SENP8 block-2: inhibitors of human SENP8 protease. AID 2540. purified SENP8, Z-RLRGG-aminoluciferin cleavage, luminescence. hit rate 1.2% among 330,000. inhibition, % at 10 µM. Q96LD8; in the data active = inhibition above about 50%
SENP6 inh: blocks the human protease SENP6; hit rate 1.8% among 330,000; Q9GZR1; inhibition, % at 10 µM; Recombinant SENP6 catalytic domain, aminoluciferin luminescence;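 active = inhibition above about 50% at the single tested dose, limit read from the data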;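 note: plate controls were DMSO wells with enzyme for no effect and DMSO wells lacking enzyme for full effect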
HSP90 confirm: confirmation of HSP90 inhibitors; rabbit reticulocyte lysate, luciferase refolding luminescence, 3 h; shares compounds with HSP90 refold inh; inhibition, % at 5.9 µM; AID 1846; hit rate 64% among 2,300; in the data active = inhibition above about 18%;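 note: 0% = vehicle wells and 100% = reference inhibitor wells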
luciferase ctr: blocks native firefly luciferase in HSP90 counter-screen; purified native firefly luciferase, luminescence; shares compounds with HSP90 refold inh; inhibition, % at 5.9 µM; hit rate 48% among 2,300;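 active = inhibition above the mean inhibition of all tested sample wells plus 3 SD, cut at about 10% in these data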;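 note: 0% = DMSO with luciferase and 100% = wells lacking luciferase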
SENP8 conf: human SENP8 inhibition, confirmed; shares compounds with SENP7 inh; Recombinant SENP8, Z-RLRGG-aminoluciferin luminescence, 60 min; inhibition, % at 12.5 µM; hit rate 40% among 6,200;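 active = mean inhibition across replicates above about 50%, limit read from the data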
SENP6 conf: human SENP6 inhibition, confirmed | shares compounds with SENP7 inh | recombinant SENP6, Z-RLRGG-aminoluciferin luminescence | inhibition, % at 12.5 µM | hit rate 58% among 6,200
SENP7 conf: human SENP7 inhibition, confirmed | shares compounds with SENP7 inh | recombinant SENP7, Z-RLRGG-aminoluciferin luminescence, 40 min | inhibition, % at 12.5 µM | hit rate 69% among 6,200 | AID 488917
Casp3 select: caspase-3 inhibition (SENP selectivity assay) | shares compounds with SENP7 inh | purified caspase-3, Z-DEVD-aminoluciferin luminescence, 60 min | inhibition, % at 12.5 µM | hit rate 60% among 6,200 | AID 488918;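 active = mean inhibition above about 50%, limit read from the data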;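 note: plate controls were enzyme with DMSO for no effect and wells without caspase-3 for full effect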
Target sequence (P42574 28-227 limits assumed): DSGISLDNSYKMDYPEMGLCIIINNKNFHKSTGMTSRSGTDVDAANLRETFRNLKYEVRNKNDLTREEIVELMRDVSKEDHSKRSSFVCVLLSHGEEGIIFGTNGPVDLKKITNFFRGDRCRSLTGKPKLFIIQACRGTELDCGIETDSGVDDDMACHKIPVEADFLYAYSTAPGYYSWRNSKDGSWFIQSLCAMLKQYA
SENP luc ctr: luminescence interference (SENP counter-screen). shares compounds with SENP7 inh. Pre-incubated SENP8/Z-RLRGG-aminoluciferin, luciferase luminescence interference. inhibition, % at 12.5 µM. hit rate 39% among 6,200;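 active = mean inhibition above about 50% when retested at one dose, limit read from the data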;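 note: plate controls were DMSO wells with completed reaction for no effect and substrate without enzyme for full effect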
The depositor's hits bear a star; i = inactive; . = no result given.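 Rule for the calls, unless noted: active = mean inhibition above about 50% in the one-dose retest (limit read from the data); inactive = the rest.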

SMILES	HSP90 refold inh	SENP7 inh	SENP8 block-1	SENP8 block-2	SENP6 inh	SENP8 conf	SENP6 conf	SENP7 conf	Casp3 select	SENP luc ctr	others
O=C1C=C(N2CC2)c2ccccc2C1=O	.	.	64*	.	.	.	.	.	.	.
CN(C(=O)CN1CC=C(c2ccccc2)CC1)c1c(N)n(Cc2ccccc2)c(=O)[nH]c1=O	0	4	8	-3	-11	.	.	.	.	.
CN(C)C(=O)Oc1ccc(OCc2nc3ccccc3[nH]2)cc1	27*	95*	14	-6	91*	94*	94*	100*	96*	93*	HSP90 confirm=52*;luciferase ctr=31*
CC(C)(C)n1cc(C(=O)c2ccc3ccccc3c2O)cn1	49*	68*	9	57*	-33	18	15	2	11	14	HSP90 confirm=60*;luciferase ctr=58*
O=c1[nH]c(=S)[nH]c(O)c1N=Nc1ccc(OC(F)F)cc1	0	93*	27	92*	94*	91*	92*	88*	96*	44
Cc1ccc(-n2c(O)c(C=NC3CCCC3)c(=O)[nH]c2=O)c(C)c1	1	-3	12	-9	11	.	.	.	.	.
CNC(=O)Oc1ccc(-c2cn3cc(Cl)ccc3n2)cc1	11	67*	-333	64*	78*	37	37	75*	72*	21
CN1CCc2cc(O)cc3c2[C@H]1Cc1ccc(O)c(O)c1-3	.	-4	-76	-12	1	.	.	.	.	.
COc1ccc(CCC(=O)NCCc2cnc[nH]2)cc1	-3	-4	19	0	1	.	.	.	.	.
O=c1[nH]c(=S)[nH]c(O)c1N=Nc1ccc2c(c1)OCO2	-1	85*	28	82*	89*	.	.	.	.	.
Cc1ccccc1-n1c(C)cc(/C=C2/C(=O)NC(=O)N(Cc3ccco3)C2=O)c1C	3	-8	-4	-12	-15	.	.	.	.	.
Cn1c(O)c(C=Nc2ccc(Br)cc2)c(=O)n(C)c1=O	6	26	-157	50*	59*	2	3	14	0	4
O=C(CCC(=O)N1C[C@H]2C[C@@H](C1)c1cccc(=O)n1C2)NCc1ccccc1	-3	-3	21	-2	-19	.	.	.	.	.
OCC[n+]1c2ccccc2nc2ccc(N3CCOCC3)cc21	22*	22	31	38	52*	49	68*	40	48	18	HSP90 confirm=30*;luciferase ctr=18*
COCCCn1c(N)c(C(=O)NCc2ccco2)c2nc3ccccc3nc21	21*	87*	.	90*	93*	15	26	17	-1	-1	HSP90 confirm=2;luciferase ctr=-5
CCOC(=O)c1c(N)n(CCN2CCCCC2)c2nc3ccccc3nc12	-1	4	-296	6	12	.	.	.	.	.
COc1cc2c(cc1O)[C@@H]1Cc3ccc(OC)c(O)c3CN1CC2	.	49	80*	64*	74*	10	29	17	6	4
NS(=O)(=O)c1ccc(N=Nc2c(O)[nH]c(=S)[nH]c2=O)cc1	3	11	26	-9	33	.	.	.	.	.
CSc1ccc(CN2CCN(C(=O)COc3cccc(C)c3)CC2)cc1	3	-18	20	-4	9	.	.	.	.	.
CCN(CC)c1ccc(N=Cc2c(O)n(Cc3ccco3)c(=O)[nH]c2=O)cc1	2	6	-7	1	-4	.	.	.	.	.
CCCCCSc1cc(OC)c(CCN(C)C)cc1OC	0	0	21	3	53*	10	5	8	4	4
CC(C)CCNC(=O)c1c(N)n(CC2CCCO2)c2nc3ccccc3nc12 (stereo not given)	3	74*	-258	79*	82*	17	48	35	4	5
Nc1c2c(nc3sc4c(c13)CCCCC4)CCCC2	2	19	13	35	54*	42	34	67*	46	17
C[N+](C)(C)CC#CCN1CCCC1=O	.	-12	-3	-3	-12	.	.	.	.	.
O=C1c2ccccc2-c2cc3ccccc3cc21	.	.	-5	.	.	.	.	.	.	.
SMILES	HSP90 refold inh	SENP7 inh	SENP8 block-1	SENP8 block-2	SENP6 inh	SENP8 conf	SENP6 conf	SENP7 conf	Casp3 select	SENP luc ctr	others
CCOc1cc(/C=C2\C(=O)NC(=O)N(CCc3ccc(F)cc3)C2=O)ccc1O	38*	4	28	3	16	.	.	.	.	.	HSP90 confirm=7;luciferase ctr=8
C=CCc1cc(OC)c2c(c1)OCO2	.	-3	22	4	-4	.	.	.	.	.
COc1ccc(N=Nc2c(O)[nH]c(=S)[nH]c2=O)cc1	-1	66*	21	66*	76*	27	79*	51*	78*	7
CCCCC(CC)CNCC(O)c1ccccc1 (stereo not given)	3	5	11	-4	-10	.	.	.	.	.
CCC(C)NC(=O)c1c(N)n(CC2CCCO2)c2nc3ccccc3nc12 (stereo not given)	8	72*	-270	83*	88*	7	41	34	9	6
COc1ccc(N2CCN(C(CNC(=O)Oc3ccccc3)c3cccnc3)CC2)cc1 (stereo not given)	1	71*	7	1	8	-12	-2	-7	2	3
O=C(NCC(c1cccnc1)N1CCN(c2ccccc2F)CC1)Oc1ccccc1 (stereo not given)	5	5	12	6	3	.	.	.	.	.
CN1CCN(c2ccc(S(C)(=O)=O)cc2[N+](=O)[O-])CC1	0	6	-2	-2	8	.	.	.	.	.
CCOC(=O)C1(CCc2ccccc2)CCN(Cc2ccc3c(c2)OCCO3)CC1	1	9	16	-8	70*	10	1	-4	3	-2
CC(C)(C)OC(=O)c1c(N)n(Cc2ccco2)c2nc3ccccc3nc12	29*	14	i	2	1	.	.	.	.	.	HSP90 confirm=6;luciferase ctr=2
Nc1ccccc1C(=O)OCCOc1ccccc1	1	95*	i	86*	90*	92*	92*	99*	81*	90*
